EWS-Fli block = blocks EWS/Fli oncoprotein-driven transcription. 350,000 tested, 0.67% active. A673 NR0B1-luciferase reporter, viability-normalised. inhibition, % at 12.6 µM;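 active means mean inhibition of at least 50% after viability correction, with every replicate also passing that limit; inconclusive means mean reaches 50% but only one of two replicates passes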;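 further: firefly luciferase signal divided by Alamar Blue viability fluorescence both relative to DMSO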
PGC1a acetyl inh = PGC1a acetylation modulation, inhibitor mode; U2OS PGC1a acetylation, AlphaScreen anti-acetyl-lysine; with virally co-expressed GCN5 acetyltransferase; inhibition, % at 15.6 µM; 350,000 tested, 0.17% active; AID 651687;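 active means every replicate shows inhibition of at least 40%; inconclusive means mean inhibition at least 40% but some replicate below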;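 further: 0% = neutral control wells and 100% = positive control wells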
Env fusion inh = inhibitors of HIV Env-mediated cell fusion; 360,000 tested, 1.1% active; inhibition, % at 12.3 µM; HeLa-JRFL Env/CEM21 cell fusion, luciferase;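 active means mean replicate inhibition score of at least 50 and every replicate individually at or above 50; inconclusive means only one of the two criteria met; inactive means mean below 50 and not all replicates reaching 50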;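 further: 0% = plate neutral controls and 100% = maraviroc near 300 nM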
CFTR F508del cor = correctors of CFTR F508del function in bronchial epithelial cells | 350,000 tested, 0.36% active | activity (quench increase), % at 7.58 µM | CFBE cells, YFP halide quenching; stimulated with forskolin plus potentiator P3; % fluorescence drop versus neutral controls;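 active means mean added fluorescence quench of at least 8% versus neutral control, with both replicates also reaching 8%; inconclusive means only one of the mean or replicate conditions met; inactive means mean below 8% and not both replicates reaching 8%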;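 further: cells transiently co-express mutant CFTR-F508del with the halide-sensitive YFP; corrector assay measuring rescue of mutant channel to the surface after 24 h compound exposure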
PAX8 reporter = PAX8 transcriptional activity inhibition | RMG-I TPO-luciferase reporter, SteadyGlo, 24 h | inhibition, % at 12.6 µM | 360,000 tested, 1.2% active | AID 652154;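 active means mean replicate inhibition at least 60% with every replicate also reaching 60%; inconclusive means only one of the two criteria is met; inactive means mean below 60% and not all replicates reaching 60%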;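 further: luciferase light reporting Pax8 driven TPO promoter activity; plate controls were median of neutral control wells for no effect and mitoxantrone controls for full effect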
INS-1E GSIS act = GLuc luminescence reporter in INS-1E cells, primary screen for activators of glucose-dependent secretion of insulin; INS-1E GLuc reporter insulin secretion, 2-3 h; activation, % at 16.6 µM; 370,000 tested, 0.61% active; AID 743287;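 active means lowest replicate activation of at least 40%, so every replicate reaches that level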;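 further: 0% = median of neutral control wells and 100% = median of IBMX positive control wells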
* hit, by the source's call; u = inconclusive; x = no result given; + = active, no number; ! = not active in a repeat; [ ] = remark or other dose. A selection: hits, their analogues and other compounds. The true share with any hit is near 2.7%.

SMILES	EWS-Fli block	PGC1a acetyl inh	Env fusion inh	CFTR F508del cor	PAX8 reporter	INS-1E GSIS act
Cc1noc(C)c1NC(=O)N(C)C[C@H]1Oc2ccc(NC(=O)c3ccncc3)cc2CC(=O)N([C@@H](C)CO)C[C@@H]1C	5	4	-8[16.7 µM]	0	-12	9
COc1ccc([C@@H]2[C@@H]3C(=O)N(C(C)(C)C)C(=O)[C@@H]3[C@]3(CC(C)C)C(=O)N(c4cccc(Br)c4)C(=O)N23)cc1	-14	3	90*	5	11	-7
CN1C(C(=O)NCc2cccs2)=CC(c2ccc(F)cc2)=NS1(=O)=O	2	-6	71*	-2	-21	-2
COc1ccc(NC(=O)Nc2ccc3c(c2)C(=O)N([C@H](C)CO)C[C@@H](C)[C@@H](CN(C)Cc2ccc(C(F)(F)F)cc2)OCCCC[C@@H](C)O3)cc1	4	-12	u	-3	44	-11
CCCc1sc(N/N=C/c2ccccn2)nc1-c1ccc(F)cc1	x	-15	x	x	x	x
C[C@H](C(=O)N(C)C[C@@H]1OCc2ccccc2-c2c(n(C)c3ccccc23)C(=O)N([C@@H](C)CO)C[C@H]1C)c1ccccc1	11	-30	67*[16.7 µM]	0	x	-26
Cc1ccc(Nc2nc(N)c([N+](=O)[O-])c(NCCO)n2)cc1	-18	-5	-4	1	-8	7
COc1ccc2c(c1)C(=O)CC(c1ccc(OC)c(OC)c1)O2 (stereo not given)	3	2	-11	0	7	24
CN1c2ccc(C3=CCCCC3)cc2[C@H]2[C@H](CCN2C(=O)C2CC2)[C@@H]1CO	-3	38	98*[16.7 µM]	-5	100*	x
C[C@@H]1CN([C@@H](C)CO)C(=O)Cc2cc(N(C)C)ccc2O[C@@H]1CN(C)Cc1ccc(C(=O)Nc2ccccc2N)cc1	u	1	-267[16.7 µM]	15*	76*	11
O=C(Nc1ccc(CN2CCS(=O)(=O)CC2)cc1)c1ccc(C(F)(F)F)cc1	16	-13	76*	-2	-2	x
C[C@@H]1CN([C@H](C)CO)S(=O)(=O)c2ccc(-c3ccc(F)cc3)cc2O[C@H]1CN(C)Cc1cccc(F)c1	40	39	45[16.7 µM]	1	x	58*
CCc1cc2c(NCc3ccco3)ncnc2s1	x	-8	80*	x	x	x
COc1ccc(NC(=O)Nc2ccc3c(c2)C(=O)N([C@H](C)CO)C[C@H](C)[C@@H](CN(C)Cc2ccc(C(F)(F)F)cc2)OCCCC[C@@H](C)O3)cc1	8	6	0[16.7 µM]	-4	44	-25
O=C(Nc1cccc(Cl)c1)c1ccc2c(c1)SC1=NS(=O)(=O)CCN12	21	x	-4	4	75*	5
CC(=O)N(C)C[C@@H]1Oc2cc(C#Cc3ccc(F)cc3)ccc2S(=O)(=O)N([C@@H](C)CO)C[C@@H]1C	4	-5	x	5	17	-16
Cc1cc(Cl)ccc1Oc1nc(-c2ccccc2)ncc1S(C)(=O)=O	x	-5	x	x	x	150*
COc1ccc2c3c([nH]c2c1)[C@H](CO)N(Cc1cccnc1)CC31CCN(C(=O)c2cccnc2)CC1	-14	x	-4[16.7 µM]	2	x	10
CCCN(C(=O)CCc1cn(CCC)c2ccccc12)c1ccc(N(C)c2ccccn2)cc1	-3	x	7	0	17	x
CC(C)(C)c1ccc(SC2=C[C@@]3(O)CC[C@@H](O)[C@@](Sc4ccc(C(C)(C)C)cc4)(C2=O)[C@H]3O)cc1	31	x	34	3	85*	-32
C[C@H]1CN([C@@H](C)CO)C(=O)c2cc(NS(=O)(=O)c3ccc(F)cc3)ccc2O[C@H]1CN(C)CC1CCCCC1	8	x	-5[16.7 µM]	1	-10	-13
Cc1ccc(C)c(-n2cc(CNCCCn3cccn3)c(-c3ccccc3)n2)c1	22	-1	69*	4	15	-12
COc1ccc(CNCCC(c2ccc(OC(C)C)cc2)c2ccccc2OC)cc1OC (stereo not given)	u	-4	46	3	39	-44
C=CCN=c1scc(-c2ccccc2)n1/N=C/c1ccccn1	-61	-10	-2	8.4*!	-127	-4
O=C(CC1C(=O)NCCN1Cc1cccc(F)c1)NC1CCCCC1 (stereo not given)	-5	x	91*	1	x	x
O=C(C[C@H]1CC[C@H](NC(=O)c2cccc(F)c2)[C@H](CO)O1)NCCN1CCCC1	-1	12	7[16.7 µM]	-2	1	3
N#C[C@@H]1[C@H](c2ccccc2-c2cccc(F)c2)[C@H](CO)N1C(=O)NC1CCCC1	-2	5	x	-1	x	-30
